This passage reports growth inhibition, inhibition and outcome results from PubChem BioAssay.

A number with no mark means an inactive call. For some of these results: Measured potencies and affinities stand elsewhere. Active and inactive are the calls of the source. Unless noted, how the calls were made is not given here.

A short description of experiment [1]: antimalarial activity against Dd2 strain (AID 2302;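 active means growth inhibition above 50% at the single 2 µM test dose, taken to imply half-maximal potency below 2 µM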;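 further: 0% = DMSO untreated growth and 100% = chloroquine plus artemisinin killed control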). As to conditions: P. falciparum Dd2 in RBCs, LDH growth readout, 72 h; at 2 µM; active compounds read high.
The nature of experiment [2]: HepG2 cytotoxicity, primary screen, cytotoxicity control for P. falciparum antimalarial project, cell-based, ATP luminescence (AID 2303;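 active means inhibition above 50%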;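 further: 0% = DMSO wells and 100% = digitonin-killed cells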). As to conditions: HepG2 viability, 24-48 h, at 10 µM, active compounds read high.
For experiment [3], the target named is L-lactate dehydrogenase (Plasmodium falciparum (isolate CDC / Honduras)) (UniProt Q27743). The experiment in a line: PfLDH activity inhibition – cell lysate, 3D7 strain, counter-screen for P. falciparum growth inhibition project (AID 2304).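 Further: 0% = vehicle and 100% = reference inhibitor.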 As to conditions: P. falciparum 3D7 crude extract, LDH APAD/NBT absorbance; at 2 µM; active compounds read high. For orientation: A counterscreen serves to expose hits that act by an unwanted route or on another target.

A short description of experiment [4]: inhibition of 3D7 malaria parasite growth – strain 3D7 (AID 2306).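 Further: 0% = DMSO wells and 100% = chloroquine plus artemisinin control wells.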 The following applies: P. falciparum 3D7 erythrocytic growth, LDH absorbance, 72 h; at 2 µM; active compounds read high.
For experiment [5], the target named is Calcium-dependent protein kinase 1 (Plasmodium falciparum (isolate 3D7)) (UniProt P62344). The experiment in a line: PfCDPK1 kinase inhibitors, biochemical, TCAMS library (AID 1159585; cut-off not given, nearly all actives have IC50 up to about 0.98 µM;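 further: inhibitors leave more ATP so luminescence rises with inhibition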). As to conditions: recombinant PfCDPK1, Kinase-Glo ATP depletion luminescence. (Kinase-Glo reads ATP consumption through a luciferase reaction.)
In experiment [6] the target is Plasmodium falciparum protein kinase 6 (PK6, PF3D7_1337100) (UniProt Q8IDW1). Nature of the experiment: PfPK6 kinase inhibitors, biochemical, TCAMS library (AID 1159586). The following applies: recombinant PfPK6, Kinase-Glo ATP depletion luminescence.
In experiment [7] the target is Protein kinase 7 (PK7), Plasmodium falciparum 3D7 (PF3D7_0213400) (UniProt Q7YTF7). The experiment in a line: inhibition of Plasmodium PK7 catalytic activity – biochemical, TCAMS antimalarial set, Kinase-Glo luminescence (AID 1159587). As to conditions: recombinant PfPK7, Kinase-Glo ATP depletion luminescence.
The target of experiment [8] is Calcium-dependent protein kinase 4 (Plasmodium falciparum (isolate 3D7)) (UniProt Q8IBS5). Nature of the experiment: PfCDPK4 kinase inhibitors, biochemical, TCAMS library (AID 1159588; cut-off not given, nearly all actives have IC50 up to about 0.91 µM). The following applies: recombinant PfCDPK4, Kinase-Glo ATP depletion luminescence.
Calcium-dependent protein kinase 4 (Plasmodium falciparum (isolate 3D7)), sequence (Q8IBS5 whole entry, looked up): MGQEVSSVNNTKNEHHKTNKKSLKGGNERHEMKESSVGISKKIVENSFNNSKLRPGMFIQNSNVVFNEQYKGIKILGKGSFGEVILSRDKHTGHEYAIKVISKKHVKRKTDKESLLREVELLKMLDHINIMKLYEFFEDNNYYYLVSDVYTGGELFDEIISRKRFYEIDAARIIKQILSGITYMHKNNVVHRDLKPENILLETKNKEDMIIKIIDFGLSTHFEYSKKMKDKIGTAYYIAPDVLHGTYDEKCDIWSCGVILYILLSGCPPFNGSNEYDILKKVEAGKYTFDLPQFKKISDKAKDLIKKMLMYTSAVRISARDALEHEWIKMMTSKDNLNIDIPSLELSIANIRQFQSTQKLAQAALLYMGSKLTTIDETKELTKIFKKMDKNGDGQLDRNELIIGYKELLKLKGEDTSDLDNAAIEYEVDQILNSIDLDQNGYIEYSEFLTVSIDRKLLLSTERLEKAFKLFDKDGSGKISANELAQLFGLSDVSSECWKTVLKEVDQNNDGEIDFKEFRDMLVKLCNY

Plasmodium falciparum protein kinase 6 (PK6, PF3D7_1337100), sequence (Q8IDW1 1-305): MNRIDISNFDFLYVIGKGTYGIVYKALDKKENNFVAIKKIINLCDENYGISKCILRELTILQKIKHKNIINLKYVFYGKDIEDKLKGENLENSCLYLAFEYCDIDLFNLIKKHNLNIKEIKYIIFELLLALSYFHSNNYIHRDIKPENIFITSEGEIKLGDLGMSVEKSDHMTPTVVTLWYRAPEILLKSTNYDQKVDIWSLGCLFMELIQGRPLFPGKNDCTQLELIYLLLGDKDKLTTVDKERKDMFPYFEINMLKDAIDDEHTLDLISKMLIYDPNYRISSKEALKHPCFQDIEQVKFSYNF
L-lactate dehydrogenase (Plasmodium falciparum (isolate CDC / Honduras)), sequence (Q27743 whole entry, looked up): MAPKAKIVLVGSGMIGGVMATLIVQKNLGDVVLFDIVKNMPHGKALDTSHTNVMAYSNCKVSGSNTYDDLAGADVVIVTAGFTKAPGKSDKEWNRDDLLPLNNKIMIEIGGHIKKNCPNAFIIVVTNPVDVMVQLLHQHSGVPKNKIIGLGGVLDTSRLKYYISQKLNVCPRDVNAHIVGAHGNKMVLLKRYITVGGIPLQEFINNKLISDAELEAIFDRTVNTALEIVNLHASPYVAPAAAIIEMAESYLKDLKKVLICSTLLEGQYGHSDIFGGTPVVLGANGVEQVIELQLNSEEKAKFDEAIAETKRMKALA
Calcium-dependent protein kinase 1 (Plasmodium falciparum (isolate 3D7)), sequence (P62344 whole entry, looked up): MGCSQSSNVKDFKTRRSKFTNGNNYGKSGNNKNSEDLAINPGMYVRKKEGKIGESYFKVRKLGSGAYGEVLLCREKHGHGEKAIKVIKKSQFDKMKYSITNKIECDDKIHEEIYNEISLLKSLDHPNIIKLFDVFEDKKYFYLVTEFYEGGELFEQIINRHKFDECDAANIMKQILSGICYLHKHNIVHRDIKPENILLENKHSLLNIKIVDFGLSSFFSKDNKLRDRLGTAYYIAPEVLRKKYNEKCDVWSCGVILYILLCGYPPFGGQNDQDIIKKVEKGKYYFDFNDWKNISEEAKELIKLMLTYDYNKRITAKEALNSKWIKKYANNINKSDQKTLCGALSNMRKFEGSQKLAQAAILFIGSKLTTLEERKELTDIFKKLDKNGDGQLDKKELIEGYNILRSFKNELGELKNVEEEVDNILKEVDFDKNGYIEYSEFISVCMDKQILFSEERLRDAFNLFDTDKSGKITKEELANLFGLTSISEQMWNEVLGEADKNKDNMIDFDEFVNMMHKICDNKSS
Protein kinase 7 (PK7), Plasmodium falciparum 3D7 (PF3D7_0213400), sequence (Q7YTF7 1-343): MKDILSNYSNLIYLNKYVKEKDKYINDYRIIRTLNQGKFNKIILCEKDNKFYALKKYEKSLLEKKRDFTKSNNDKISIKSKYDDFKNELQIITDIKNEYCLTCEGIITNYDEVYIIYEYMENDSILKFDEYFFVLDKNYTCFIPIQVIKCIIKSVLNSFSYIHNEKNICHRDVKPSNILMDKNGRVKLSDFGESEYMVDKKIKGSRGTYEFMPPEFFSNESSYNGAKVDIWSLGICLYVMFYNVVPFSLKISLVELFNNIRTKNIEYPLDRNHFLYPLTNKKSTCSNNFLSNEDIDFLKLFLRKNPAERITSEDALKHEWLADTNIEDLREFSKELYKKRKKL

The inhibition is the relative decrease from the control value, in per cent. In the case of `CCCCCCOc1ccccc1C(=O)NCCOc1ccc(Cl)cc1`, the growth inhibition in experiment [1] was 37%; in experiment [4] it was 84% (active). Besides, the inhibition in experiment [2] was 16%; in experiment [3], 4%. Besides, the outcome in experiment [5], in experiment [6], in experiment [7] and in experiment [8] was inactive.

`Cc1noc(C)c1-c1ccc2c(Nc3nccc4ccccc34)c(C(N)=O)cnc2c1`: the growth inhibition in experiment [1] is 99% (active); in experiment [4] it was 100% (active). The inhibition in experiment [2] was 100% (active); in experiment [3] it was 1%. Besides, the outcome in experiment [5], in experiment [6], in experiment [7] and in experiment [8] was inactive.

For `FC(F)(F)c1ccc2nc(-c3ccc(-c4ccc(CNCC5CCCO5)cc4)cc3)[nH]c2c1` (stereo not given), the growth inhibition is 100% (active) in experiment [1] and 101% (active) in experiment [4]. The inhibition in experiment [2] is 33%; in experiment [3], -3%. Further, the outcome in experiment [5], in experiment [6], in experiment [7] and in experiment [8] was inactive.

`CN1CCN(CCCN(Cc2ccc(-c3cccc(CNCc4ccc5c(c4)OCO5)c3)cc2)C(=O)Nc2ccccc2)CC1`: the growth inhibition in experiment [1] is 87% (active); in experiment [4], 101% (active). For the same compound, the figures for the inhibition in experiment [2] and in experiment [3] were 51% (active) and -7%, respectively. For the same compound, the result in experiment [5], in experiment [6], in experiment [7] and in experiment [8] was inactive.

With `Cc1cc(C(=O)Nc2ccc3c(c2)CCN3C2CCN(Cc3csc4ccccc34)C2)no1` (stereo not given), the growth inhibition in experiment [1] and in experiment [4] was 96% (active) in each case. The results for the inhibition in experiment [2] and in experiment [3] were 1% and 0%, respectively. The outcome in experiment [5], in experiment [6], in experiment [7] and in experiment [8] was inactive.

Regarding `COc1ccccc1-c1sccc1C(=O)NC1(c2cc(Cl)cc(Cl)c2)CCCC1`, the growth inhibition in experiment [1] is 95% (active); in experiment [4], 88% (active). In addition, the inhibition is -5% in experiment [2] and -3% in experiment [3]. Besides, the result in experiment [5], in experiment [6], in experiment [7] and in experiment [8] was inactive.

For the compound `O=C(Nc1nc2ccc(Cl)cc2s1)c1csnn1`, the figures for the growth inhibition in experiment [1] and in experiment [4] were 99% (active) and 96% (active), respectively. The results for the inhibition in experiment [2] and in experiment [3] were 15% and 3%, respectively. The result in experiment [5], in experiment [6], in experiment [7] and in experiment [8] was inactive.

As to `c1ccc(Oc2ccc(Nc3ccnc4cc(-c5cccc(CN6CCOCC6)c5)ccc34)cc2)cc1`, the values for the growth inhibition in experiment [1] and in experiment [4] were 100% (active) and 101% (active), respectively. In addition, the inhibition in experiment [2] was 14%; in experiment [3], -1%. Also, the outcome in experiment [5], in experiment [6], in experiment [7] and in experiment [8] was inactive.

For `Nc1ncnc2cc(-c3cccc(S(N)(=O)=O)c3)sc12`, the growth inhibition in experiment [1] is 99% (active); in experiment [4], 98% (active). Further, the inhibition in experiment [2] was 13%; in experiment [3], 2%. In addition, the outcome in experiment [5], in experiment [6], in experiment [7] and in experiment [8] was inactive.

For `O=C(Nc1ccc(NC2=NCCN2)cc1)c1ccc(C(=O)Nc2ccc(NC3=NCCN3)cc2)cc1`, the figures for the growth inhibition in experiment [1] and in experiment [4] were 86% (active) and 91% (active), respectively. For the same compound, the inhibition in experiment [2] is 15%; in experiment [3] it was -8%. Moreover, the outcome in experiment [5], in experiment [6], in experiment [7] and in experiment [8] was inactive.

Regarding `CN(CCC(O)c1ccc(Cl)c(Cl)c1)C[C@H]1C[C@@H]1C(=O)c1ccccc1` (stereo not given in full), the growth inhibition in experiment [1] was 96% (active); in experiment [4], 98% (active). Besides, the inhibition in experiment [2] is 11%; in experiment [3], -3%. Also, the outcome in experiment [5], in experiment [6], in experiment [7] and in experiment [8] was inactive.

As to `CN1CCC(NCc2ccc(-c3cccc(S(=O)(=O)NCC4CCCO4)c3)cc2)CC1` (stereo not given), the growth inhibition is 0% in experiment [1] and 90% (active) in experiment [4]. The inhibition in experiment [2] is 8%; in experiment [3] it was -1%. For the same compound, the result in experiment [5], in experiment [6], in experiment [7] and in experiment [8] was inactive.

For `CCOc1ncccc1CN1CCC(N2CCc3cc(NC(=O)c4cc(C)on4)ccc32)C1` (stereo not given), the results for the growth inhibition in experiment [1] and in experiment [4] were 96% (active) and 89% (active), respectively. Also, the values for the inhibition in experiment [2] and in experiment [3] were -3% and -1%, respectively. Moreover, the result in experiment [5], in experiment [6], in experiment [7] and in experiment [8] was inactive.

For the compound `COc1ccc2nccc([C@@H](O)CN3CCC(NC(=O)C(c4cc5ccccc5o4)N4CCN(c5ccccc5)CC4)CC3)c2c1` (stereo not given in full), the growth inhibition in experiment [1] and in experiment [4] was 99% (active) each time. For the same compound, the inhibition in experiment [2] was 19%; in experiment [3] it was -2%. Moreover, the outcome in experiment [5], in experiment [6], in experiment [7] and in experiment [8] was inactive.

For `COc1ccc(C(=O)CCC(=O)N(Cc2ccc(-c3ccc(CNCCc4ccc(S(C)(=O)=O)cc4)cn3)cc2)Cc2ccc3c(c2)OCO3)cc1F`, the growth inhibition in experiment [1] is 41%; in experiment [4], 95% (active). For the same compound, the inhibition was 13% in experiment [2] and 3% in experiment [3]. For the same compound, the outcome in experiment [5], in experiment [6], in experiment [7] and in experiment [8] was inactive.

In the case of `Cc1cc(S(=O)(=O)N2CCCCC(c3ccc(C(F)(F)F)cc3)=N2)c(Cl)cc1Cl`, the growth inhibition in experiment [1] and in experiment [4] was 97% (active) each time. The inhibition is 17% in experiment [2] and 0% in experiment [3]. Further, the result in experiment [5], in experiment [6], in experiment [7] and in experiment [8] was inactive.

In the case of `Cc1cc(C)cc(-n2c(C)cc(C=C3SC(=Nc4ccc(Cl)cc4)NC3=O)c2C)c1`, the growth inhibition in experiment [1] and in experiment [4] was 97% (active) in each case. Besides, the inhibition in experiment [2] was 12%; in experiment [3] it was -7%. In addition, the outcome in experiment [5], in experiment [6], in experiment [7] and in experiment [8] was inactive.

As to `CNCCNCc1cccc(-c2ccc(-c3nc4ccccc4[nH]3)cc2)c1`, the growth inhibition in experiment [1] is 27%; in experiment [4], 99% (active). In addition, the inhibition in experiment [2] is 13%; in experiment [3], -6%. Also, the result in experiment [5], in experiment [6], in experiment [7] and in experiment [8] was inactive.

`c1ccc(CN2CCC(NCc3cccc(-c4cncc5ccccc45)c3)CC2)cc1`: the growth inhibition in experiment [1] is 11%; in experiment [4] it was 92% (active). The figures for the inhibition in experiment [2] and in experiment [3] were 29% and 3%, respectively. Further, the outcome in experiment [5], in experiment [6], in experiment [7] and in experiment [8] was inactive.

In the case of `c1ccc(C(c2cccs2)N2CCN(Cc3ccc(OCCCN4CCCCC4)cc3)CC2)cc1` (stereo not given), the growth inhibition in experiment [1] is 14%; in experiment [4], 91% (active). The inhibition was 41% in experiment [2] and 2% in experiment [3]. Moreover, the result in experiment [5], in experiment [6], in experiment [7] and in experiment [8] was inactive.
